Drawing on PubChem BioAssay (NCI), this text covers growth for 16 compounds.

Several values for one entry are separate records, joined by “and”; a condition that tells them apart may be missing. Equal entries are not always repeated. This is part of a sample that, as a whole, favours compounds with a hit. Of some 83,000 tested, about 20% had one in any assay.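 Interpretation: 100, growth as untreated; towards 0, rising growth inhibition; 0, no net growth; 0 to -100, cell death. Compounds scoring below 10 were considered active.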 Activity calls are given as the source filed them.

Among the test systems are EKVX NSCLC; SN12C renal; UO-31 renal; TK-10 renal; ACHN renal; CAKI-1 renal; A498 renal; CCRF-CEM leukemia; MOLT-4 leukemia.
What all share (test): NCI-60 one-dose screen, 48 h (100 = growth as untreated, 0 = no growth, -100 = all killed)
Common to all, as to details: 10 µM unless noted

For the compound `CCCCCCCCc1cc(Cl)c(O)c(Cl)c1`, the growth with EKVX NSCLC is 98.9% (inactive); with SN12C renal, 103% (inactive); with UO-31 renal it was 97.2% (inactive); with TK-10 renal it was 113% (inactive); in the test on ACHN renal, 103% (inactive); with CAKI-1 renal, 89.6% (inactive). Further, the growth in the test on A498 renal is 108% (inactive); with CCRF-CEM leukemia, 111% (inactive); in the test with MOLT-4 leukemia, 98.2% (inactive).

Consider `Oc1ccc2ccccc2c1N=Nc1ccccn1`, for which the growth was 22.2% (inactive) in the test with EKVX NSCLC; 35.4% (inactive) with SN12C renal; 33.1% (inactive) in the test with UO-31 renal; 6% (active) with TK-10 renal; 11.9% (inactive) in the test with ACHN renal; 11.7% (inactive) in the test on CAKI-1 renal. Also, the growth in the test with A498 renal was 79.9% (inactive); with MOLT-4 leukemia, 11.4% (inactive).

For `CC1(C)CCCC2=C1C(=O)N(SC(Cl)(Cl)Cl)C2=O`, the growth in the test on SN12C renal is 93.4% (inactive); with UO-31 renal it was 79.1% (inactive); with TK-10 renal, 88.2% (inactive); with ACHN renal, 82.9% (inactive); with CAKI-1 renal, 92.4% (inactive); with A498 renal, 120% (inactive). For the same compound, the growth is 40.5% (inactive) with CCRF-CEM leukemia and 21% (inactive) in the test with MOLT-4 leukemia.

For the compound `CC(C)(C)c1ccc(O)c(-c2ccccc2)c1`, the growth in the test on EKVX NSCLC is 103% (inactive); in the test with SN12C renal, 109% (inactive); in the test with UO-31 renal it was 110% (inactive); with TK-10 renal, 99.5% (inactive); in the test with ACHN renal, 102% (inactive); in the test with CAKI-1 renal, 86.7% (inactive). Moreover, the growth was 121% (inactive) in the test with A498 renal, 97.1% (inactive) in the test on CCRF-CEM leukemia and -54.2% (active) with MOLT-4 leukemia.

Consider `O=C1C=C(Cl)C(=O)c2ccccc21`, for which the growth in the test with SN12C renal is 101% (inactive); in the test on UO-31 renal, 60.8% (inactive); with TK-10 renal it was 152% (inactive); with ACHN renal, 38% (inactive); in the test with CAKI-1 renal, 90.6% (inactive); in the test on A498 renal, 118% (inactive). Besides, the growth in the test with CCRF-CEM leukemia is 53.3% (inactive); in the test with MOLT-4 leukemia, 37.4% (inactive).

Turning to `C=C(C(N)=O)C(N)C(=O)O` (centres undefined), the growth in the test with UO-31 renal was 97.6% (inactive); with TK-10 renal, 109% (inactive); in the test on ACHN renal, 108% (inactive); with CAKI-1 renal it was 116% (inactive); with A498 renal it was 113% (inactive).

For the compound `CN(C)c1ccc(/C=C/c2nccc3ccccc23)cc1`, the growth in the test with SN12C renal is 75.6% (inactive); in the test with UO-31 renal, 58.4% (inactive); with TK-10 renal, 88.2% (inactive); in the test with ACHN renal, 87.1% (inactive); in the test with CAKI-1 renal, 73.6% (inactive); in the test on MOLT-4 leukemia, 99.9% (inactive).

On to `Cc1cc(Br)c2nsnc2c1[N+](=O)[O-]`, for which the growth was 106% (inactive) in the test with EKVX NSCLC; 29.4% (inactive) with SN12C renal; 40.2% (inactive) in the test on UO-31 renal; 36% (inactive) in the test with TK-10 renal; 36.2% (inactive) in the test on ACHN renal; -34.5% (active) with CAKI-1 renal. In addition, the results for the growth with A498 renal, in the test with CCRF-CEM leukemia and in the test on MOLT-4 leukemia were 99.2% (inactive), 20.1% (inactive) and 39.4% (inactive), respectively.

Take `S=C(SSC(=S)N1CCOCC1)N1CCOCC1`: the growth in the test on EKVX NSCLC was 95.3% (inactive); with SN12C renal, 99.7% (inactive); in the test with UO-31 renal it was 76.9% (inactive); in the test with TK-10 renal, 95.7% (inactive); in the test with ACHN renal, 98.3% (inactive); with CAKI-1 renal, 79.1% (inactive). In addition, the growth was 90.6% (inactive) with A498 renal, 21.9% (inactive) in the test on CCRF-CEM leukemia and 93.6% (inactive) with MOLT-4 leukemia.

Turning to `CN(C)c1ccc(/C=C/c2sc3ccc4ccccc4c3[n+]2C)cc1`, the growth in the test on EKVX NSCLC was -13.6% (active); in the test with SN12C renal, -54.3% (active); in the test on UO-31 renal, 15.9% (inactive); in the test with TK-10 renal it was -42.1% (active); in the test with ACHN renal, -49.3% (active); in the test with CAKI-1 renal it was -10.9% (active). For the same compound, the figures for the growth in the test on A498 renal, in the test on CCRF-CEM leukemia and in the test on MOLT-4 leukemia were -20.8% (active), -8.92% (active) and -26.7% (active), respectively.

In the case of `CSc1nc(C)c(C(=O)CCN2CCN(c3ccccn3)CC2)s1`, the growth is 97.6% (inactive) in the test with SN12C renal; 82.9% (inactive) in the test with UO-31 renal; 118% (inactive) with TK-10 renal; 101% (inactive) in the test on ACHN renal; 100% (inactive) in the test with CAKI-1 renal; 88.4% (inactive) with A498 renal.

For the compound `CC1(C)CCC[C@]2(C)[C@@H](C=O)C(C=O)=CC[C@@H]12`, in the test with TK-10 renal, the growth was -6.19% [100 µM] (active) and -33.3% [100 µM] (active).

Take `CN=C(N)N/N=C(\c1ccccc1)c1ccc(Br)cc1`: the growth in the test with SN12C renal is 16.2% (inactive); in the test with UO-31 renal, 0.0982% (active); in the test with TK-10 renal it was 21.6% (inactive); in the test with ACHN renal it was 21.5% (inactive); in the test on CAKI-1 renal it was 0.888% (active); in the test with A498 renal, -19.2% (active). In addition, the results for the growth in the test on CCRF-CEM leukemia and in the test with MOLT-4 leukemia were 2.24% (active) and -14% (active), respectively.

With `O=C1C(=O)c2cc([N+](=O)[O-])ccc2-c2ccccc21`, the growth in the test on EKVX NSCLC was -88.8% (active); in the test with SN12C renal, -88.9% (active); in the test on UO-31 renal it was -87.7% (active); with TK-10 renal it was -85.2% (active); in the test with ACHN renal, -99.3% (active); in the test on CAKI-1 renal, -68.6% (active). Also, the growth with A498 renal was 110% (inactive); in the test on CCRF-CEM leukemia, -13.5% (active); with MOLT-4 leukemia it was 0.151% (active).

In the case of `C=c1c2ccccc2oc2nc3[nH]c(N)c(C#N)c(N)c3c(=N)c12`, the growth in the test on TK-10 renal is 43.9% [100 µM] (inactive) and -12.1% [100 µM] (active).

With `CCCCCCCCCCCC1N=C(N)N=C(N)N1c1cccc(Br)c1` (centres undefined), the growth with EKVX NSCLC was 43.2% (inactive); in the test on SN12C renal, 8.08% (active); in the test on UO-31 renal, 71.9% (inactive); in the test on TK-10 renal, -45% (active); with ACHN renal, 25.3% (inactive); in the test with CAKI-1 renal it was 80.5% (inactive). Moreover, the growth is 76.1% (inactive) in the test with A498 renal, -15.1% (active) in the test on CCRF-CEM leukemia and -16.5% (active) with MOLT-4 leukemia.
